# Compound activity from PubChem.
# Only a sample is shown.
# aSyn UTR act = Activators working through SNCA 5'UTR binding (MLPCN) | alpha-synuclein 5'UTR reporter, activators screen | activity score, % (tested at 7.5 µM), hits read low | actives 7.1% (n = 300,000) | AID 1814; in the data active = activity score below about -60%
# * marks the source's active call; other numbers are inactive results.
SMILES,aSyn UTR act
CC(CNC(=O)c1ccccc1Cl)c1ccccc1 (configuration not stated),-111*
Clc1ccc(-n2nnc(-c3cccnc3)n2)cc1Cl,-157*
O=C(/C=C/c1ccco1)Nc1ccc(N2CCCC2)cc1,-207*
Cc1cc(C(=O)COc2cccnc2[N+](=O)[O-])c(C)n1-c1ccccc1,100
COc1ccc(CNC(=O)Cc2cccs2)cc1,-70*
CCOC(=O)c1sc(NC(=O)CCc2ccccc2)nc1C,-146*
COc1cccc(CNC(C)C(=O)Nc2ccc3c(c2)OCCO3)c1 (configuration not stated),-89*
COC(=O)/C=C/COc1ccccc1[N+](=O)[O-],-63*
O=C(Nc1nnc(CC2=CCCCC2)s1)Nc1ccccc1F,-81*
Cc1cccc(-c2ncc(S(=O)(=O)C(C)(C)C)c(N)n2)c1,-84*
COc1ccc(C(=O)CNc2cccc(F)c2)cc1,-101*
COc1ccc2sc(NC(C)=O)nc2c1,-119*
C(=N\Nc1nc(-c2ccccc2)cs1)/c1cccs1,-233*
COc1ccccc1NC(=O)c1ccc2nsnc2c1,-112*
CCc1ccc(OCc2ccc(C(=O)O)o2)cc1,-145*
COc1ccc(-c2csc(NC(=O)c3ccc(C(C)(C)C)cc3)c2C(=O)O)cc1,43
COc1ccc(-n2cnc3sc(-c4ccccc4)cc3c2=O)cc1,-118*
C=CCOc1ccc(/C=N/Nc2ccccn2)cc1OC,-246*
Cc1ccc2nc(/C(C#N)=C/c3ccc(O)c(O)c3)[nH]c2c1,-222*
COc1cc(NC(=O)c2cccc(Br)c2)nc(OC)n1,-105*
C/C(=N\NC(=O)c1nnn(-c2nonc2N)c1CN(C)c1ccccc1)c1ccccn1,88
COc1ccc(C(=O)Nc2cccc(N(C)S(C)(=O)=O)c2)cc1OC,-168*
CCOC(=O)c1cnc(Nc2ccccc2)nc1C(F)(F)F,-89*
O=C(Nc1ccc2c(c1)OCCO2)c1cccc(Cl)c1Cl,-140*
Cc1nc2cc(NC(=O)C3COc4ccccc4O3)ccc2s1 (configuration not stated),-141*
SMILES,aSyn UTR act
COc1ccc(NC(=O)c2cccc(F)c2)cc1Cl,-206*
COCc1cc(C)nc2sc(C(=O)Nc3ccccc3F)c(N)c12,-82*
Cc1ccccc1Nc1cc(C)c2c(O)cccc2n1,-105*
Cc1ccc2c(c1)sc[n+]2Cc1ccccc1,-256*
CC(=O)c1sc(N/N=C/c2cccc([N+](=O)[O-])c2)nc1C,-170*
CCS/C(N)=N/N=C/c1cc(C)ccc1O,-82*
COC(=O)c1cccc(NC(=O)C2COc3ccccc3O2)c1 (configuration not stated),-137*
Cc1c(C(=O)NC2CCC(C)CC2)oc2ccccc12 (configuration not stated),-143*
CSc1ccc(/C=C(/NC(=O)c2ccccc2)C(=O)N2CCN(C)CC2)cc1,-147*
N/C(=N\OC(=O)c1cc([N+](=O)[O-])ccc1Cl)c1ccccn1,-82*
COc1cc(/C=N/NS(=O)(=O)c2ccc3ccccc3c2)ccc1OCc1ccc(C(=O)O)cc1,84
COc1ccc(C(=O)Nc2ccc(Cl)cn2)cc1Cl,-182*
COCCNc1ncnc2c1cnn2-c1ccc(Cl)cc1,-78*
Cc1nn(Cc2cccc(F)c2)c(C)c1NC(=O)c1ccc(COc2ccccc2Cl)cc1,69
Cc1ccc(C2=NN(S(C)(=O)=O)C(c3ccc4nccnc4c3)C2)cc1 (configuration not stated),-127*
CSc1ccc(C2NN=C(c3ccccc3)S2)cc1 (configuration not stated),68
O=C(Nc1ccccc1)c1ccc(NC(=O)C2CC2)cc1,-105*
CNCc1cc(Cl)cc(OC)c1OC(C)C,-81*
CC(=O)Oc1c(Cl)cc(Cl)cc1/C=C/c1ccc2ccccc2n1,-205*
Cc1ccc(/C=C2\OC(=O)c3ccccc32)cc1,-83*
Brc1c(-c2ccccc2)nc2n1Cc1ccccc1-2,-146*
N#CC1=C(N)OC2=C(CCc3ccccc32)C1c1ccccc1 (configuration not stated),70
O=C(NCCc1cccs1)C1CC(c2ccc([N+](=O)[O-])cc2)=NO1 (configuration not stated),-157*
O=c1oc2ccc(Cl)cc2cc1-c1ccccc1,-70*
C/C(=N/Nc1nc(-c2ccc(Cl)cc2)cs1)c1cccs1,-75*
SMILES,aSyn UTR act
COc1ccc(NC(=O)COc2ccc(/C=N/O)cc2OC)cc1,-67*
Fc1ccccc1N=C1NN=C(c2ccccc2)CS1,-199*
Cc1ccc2nc(N(CCN3CCOCC3)C(=O)CCS(=O)(=O)c3ccccc3)sc2c1,-93*
COc1ccc(C2=Nn3c(nnc3-c3ccc(OC)cc3)SC2)cc1,100
Cc1nc(C)c(-c2csc(NCc3ccco3)n2)s1,-99*
COc1ccc(C(=O)O/N=C(\N)c2ccc(Cl)cc2)cc1,-196*
O=c1c2c(nc3cc(-c4ccccc4Cl)[nH]n13)CCS2,-149*
Cc1ccc(C(=O)CCC(=O)Nc2ccccc2F)cc1,-98*
CNc1oc(/C=C/c2cccc(OC)c2)nc1C#N,-180*
O=C(Nc1ccc(CN2CCOCC2)cc1)c1ccc2ccccc2c1,-182*
CCCSc1nsc(NC(=O)c2cccnc2OCC)n1,-72*
COc1cc(C(=O)Nc2ccccc2C(=O)Nc2ccccn2)cc(OC)c1OC,-67*
CC(C)(C)Nc1nc(N2CCCC2)nc(N2CCCC2)n1,68
CCc1ccc(NC(=O)C(=O)c2cn(CC(=O)N3CCCCC3)c3ccccc23)cc1,-70*
CC1CCN(C(=O)c2ccc(-c3ccccc3Cl)o2)CC1,-104*
NC(=O)c1ccccc1NC(=O)/C=C/c1c(Cl)cccc1Cl,-189*
Cc1cccc2nc(=S)n(C(=O)c3ccco3)n12,-221*
O=C(Nc1ccc2c(c1)OCO2)c1ccc(Cl)s1,-194*
CCOC(=O)C(NC(=O)CCl)(Nc1sc(C)c(CC)c1C#N)C(F)(F)F (configuration not stated),-75*
O=C(COC(=O)c1ccc[nH]c1=O)NCCc1ccc(Cl)cc1Cl,-98*
Cc1ccc(N/C=C/C(=O)c2ccc(C)cc2)cc1,-241*
O=C(c1cc2ccccc2o1)c1cccs1,-134*
C#CCOCCOCCOCCNc1nc(N2CCN(C(=O)CCCCCCCCCCNC(=O)[C@H](CCCCN)n3cc(CCCC(=O)O)nn3)CC2)nc(N2CCN(C(=O)CCCCCCCCCCNC(=O)[C@H](CCCCN)n3cc(CCCC(=O)O)nn3)CC2)n1,-112*
CCOC(=O)C/C(=N\Nc1ncnc2ccccc12)c1ccccc1,-139*
CSc1nc2ccc(NC(=O)c3ccc(=O)n(C)n3)cc2s1,-70*
SMILES,aSyn UTR act
O=C(c1cc2cc(Br)ccc2o1)N1CCOCC1,-85*
Cc1cc(C)nc(N/N=C/c2ccccc2Cl)n1,-88*
Cc1ccc(O)c(N=CC2=C(O)c3ccccc3C2=O)c1,-156*
Cc1nn(-c2ccc3ccccc3c2)c(=O)c2ccccc12,-183*
CCOc1cc(/C=N/Nc2ccc(C(=O)O)cc2)ccc1OC(=O)c1ccccc1C,-91*
O=C1/C(=C/c2cccnc2)CC/C1=C\c1cccnc1,-65*
COc1ccc(C2NN=C(c3ccc(C)cc3)S2)cc1OC (configuration not stated),-144*
O=C(NC1CCCCCCC1)c1ccccc1O,-175*
O=C(NCCCN1CCOCC1)C(=O)N/N=C/c1c2ccccc2cc2ccccc12,67
COc1ccc2nc(Nc3ccccc3OC)sc2c1,-154*
Cc1nc(NC(=O)c2ccco2)sc1-c1csc(Nc2ccc(Cl)cc2)n1,-70*
O=C(CCNS(=O)(=O)c1cccs1)N1CCCCCC1,-102*
N#C/C(=C\c1cccs1)C(=O)NCC1CCCO1 (configuration not stated),-66*
O=C(N/N=C/C=C\c1ccccc1[N+](=O)[O-])c1cc(-c2ccc3ccccc3c2)n[nH]1,-88*
